Measurements taken from PubChem BioAssay AID1846 (The Scripps Research Institute Molecular Screening Center, 2009).
Out of some 2,300 compounds screened, about 1,500 (65%) were called active. So high a share suggests a set chosen from earlier hits. Not all results are given here. Unmarked numbers belong to inactive results. Rule as the data show it: active = inhibition above about 18%; inactive = the rest.

The compounds below were run against Heat shock protein HSP 90-alpha (Homo sapiens) (UniProt P07900) (assay: HSP90 inhibitors, confirmation, cell lysate, luminescence (AID 1846;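 also: 0% = vehicle wells and 100% = reference inhibitor wells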)). Conditions: rabbit reticulocyte lysate, luciferase refolding luminescence, 3 h; at 5.9 µM; stronger effect = higher value.

| Compound | inhibition |
| --- | --- |
| COc1cccc(-c2nc3ccc(N4CCN(C)CC4)cc3[nH]2)c1 | 69.3% (active) |
| O=c1c2ccccc2nc(/C=C/c2ccco2)n1-c1ccccc1O | 9.67% |
